TDP1 cell noCPT: qHTS for Inhibitors of human tyrosyl-DNA phosphodiesterase 1 (TDP1): qHTS in cells in absence of CPT; Potency, µM (titrated, usually from 46.2 µM), for the others: at the top dose activity change, negative = growth inhibition, most hits filed as inhibitors; DT40 Tdp1-/- hTDP1 cells, no CPT, ATP luminescence, 48 h; 15% of 420,000 active; also: nearly all actives have a fitted effect of over 55% in size
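Readout: luminescence from CellTiter-Glo after 30 min in the dark at RT. Cells: DT40 Tdp1-/- with stable hTDP1, 400/well. Exposure: compounds alone, ≥48 hr, 37 °C.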
RORg inh: inhibitors of mouse ROR gamma transcriptional activity. 5.4% of 310,000 active. Drosophila S2 Gal4-RORgamma UAS-luciferase reporter, 20 h. Potency, µM (top dose mostly 53.6 µM), for the others: at the highest dose activity change, negative = inhibition, actives largely listed as inhibitors. P51450; also: nearly all actives have a fitted effect of over 60% in size
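Schneider cells (Drosophila), stable Gal4 DBD–ROR gamma + UAS-luc; 1 hr cmpd preincubation; Cu2+ induction 700 uM final; 20 hr ambient; luminescence.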
TDP1 cell CPT: growth inhibition of DT40 Tdp1-/-;hTDP1 cells with camptothecin (screen for TDP1 inhibitors) | chicken DT40 Tdp1-/-;hTDP1 cells + 20 nM CPT, ATP luminescence, 48 h | Potency, µM (top dose mostly 46.2 µM), for the others: at the top dose activity change, negative = growth inhibition, most hits filed as inhibitors | 12% of 420,000 active | AID 686979; also: nearly all actives have a fitted effect of over 55% in size
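Cell growth measured by CellTiter-Glo luminescence after a minimum 48 h, 37 C compound exposure with 20 nM CPT in Tdp1-knockout DT40 cells stably expressing hTDP1, seeded 400/well; qHTS titration format.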
VP16 counter: counter-screen for ROR gamma inhibitors: Gal4-VP16 reporter; 3.5% of 310,000 active; Drosophila S2 Gal4-VP16 UAS-luciferase, luminescence, 20 h; Potency, µM (highest dose often 53.6 µM), for the others: at the highest dose activity, negative = inhibition, most hits filed as inhibitors; AID 2546;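 also: Gal4-VP16 expression switched on by copper sulfate through the metallothionein promoter; nearly all actives have a fitted effect of over 50% in size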
TDP1 block: blocks human tyrosyl-DNA phosphodiesterase 1; 0.28% of 350,000 active; recombinant TDP1, AlphaScreen DNA substrate cleavage; Q9NUW8; AID 485290; Potency, µM (series often up to 130 µM), inactives show at the highest dose activity change, negative = inhibition, usual class: inhibitors; also: nearly all actives have a fitted effect of over 40% in size
Target sequence (Q9NUW8 whole entry, looked up): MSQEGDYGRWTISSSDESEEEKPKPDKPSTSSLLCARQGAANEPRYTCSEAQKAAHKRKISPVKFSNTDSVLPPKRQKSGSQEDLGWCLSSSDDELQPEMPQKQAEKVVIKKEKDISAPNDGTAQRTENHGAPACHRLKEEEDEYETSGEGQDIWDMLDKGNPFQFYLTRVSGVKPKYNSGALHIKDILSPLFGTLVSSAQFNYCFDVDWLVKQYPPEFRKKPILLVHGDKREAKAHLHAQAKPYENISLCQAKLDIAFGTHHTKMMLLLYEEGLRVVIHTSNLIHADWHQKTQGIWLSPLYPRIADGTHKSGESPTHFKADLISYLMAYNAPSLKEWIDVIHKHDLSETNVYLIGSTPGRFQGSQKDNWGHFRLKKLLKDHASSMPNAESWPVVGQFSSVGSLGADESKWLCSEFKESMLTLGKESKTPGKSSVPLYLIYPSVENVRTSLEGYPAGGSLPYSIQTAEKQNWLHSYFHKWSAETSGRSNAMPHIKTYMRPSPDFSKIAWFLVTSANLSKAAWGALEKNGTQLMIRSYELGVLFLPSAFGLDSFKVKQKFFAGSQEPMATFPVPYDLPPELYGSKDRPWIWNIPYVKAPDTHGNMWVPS
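Tdp1 1 nM final; 15 min RT w/ cpd; substrate 15 nM, 5 min; beads 10 ug/ml, 10 min; AlphaScreen read. Neg ctrl: no enzyme.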
Starred values were filed as active, the others as inactive; [ ] = another dose, or the depositor's remark. Shown are actives, neighbours in structure and some others; about 19% of the full set was active somewhere. Calls follow the shape of the dose curve; as a rule, active = well fitted curve in the direction sought with a large enough effect; inconclusive = small, poorly fitted or top-dose-only effect, or another doubt; inactive = no such curve, though single readings can be large; an effect the other way counts as inactive or inconclusive. % is scaled to controls: 0 for no effect and ±100 for the full control effect; potency is read from the fitted curve at half-maximal effect.

Screening Cc1ccc(C(=O)COC(=O)c2cc(-c3cccs3)nc3ccccc23)cc1 returned TDP1 cell noCPT 18.4µM* and TDP1 cell CPT inconclusive.
CC(=O)NC12CC3CC(C1)CC(C(=O)OCC(=O)Nc1ncc(Cl)c(C)c1Cl)(C3)C2 was read as TDP1 cell noCPT -18.9%, RORg inh 0.0%, TDP1 cell CPT -18.3%, VP16 counter -1.1% and TDP1 block 0.0%.
Screening CCn1cc(C(=O)NCCCN2CCCC(C)C2)c(=O)c2cc(S(=O)(=O)N3CCOCC3)ccc21 (stereo not given) returned TDP1 cell noCPT 5.3%, RORg inh 19.5%, TDP1 cell CPT -0.2%, VP16 counter 13.2% and TDP1 block 5.7%.
`NSc1nc(N)c2nc(-c3ccccc3)c(-c3ccccc3)nc2n1` gave TDP1 cell noCPT 25.9µM*, RORg inh inconclusive, TDP1 cell CPT inconclusive, VP16 counter 10.9% and TDP1 block 4.9%.
For Cc1ccc(C(C)C)c(OCc2ccc(C(=O)N/N=C/c3ccc(O)cc3O)cc2)c1 the results were TDP1 cell noCPT 18.4µM*, RORg inh 6.31µM*, TDP1 cell CPT inconclusive, VP16 counter 7.08µM* and TDP1 block 8.2%.
CCSc1nc2sc3c(c2c(=O)n1-c1ccccc1)CCN(C(C)C)C3 was read as TDP1 cell noCPT 20.6µM*, RORg inh -7.0%, TDP1 cell CPT 10.3µM* and VP16 counter 1.2%.
`O=C(Nc1cccc(NC(=O)c2ccc([N+](=O)[O-])o2)c1)c1ccco1` gave TDP1 cell noCPT 5.17µM*, RORg inh -31.9%, TDP1 cell CPT 5.8µM*, VP16 counter inconclusive and TDP1 block 5.5%.
Screening CCCC(=O)OC(=O)CCC returned RORg inh 12.6%, VP16 counter -6.6% and TDP1 block 11.6%.
Screening CCOC(=O)c1c(C)oc2nc(C)nc(NCc3ccccc3Cl)c12 returned TDP1 cell noCPT inconclusive, TDP1 cell CPT 16.4µM* and TDP1 block 4.2%.
For CC(C)OC(=O)c1ccc(N2CCN(c3ccc(F)cc3)CC2)nc1 the results were TDP1 cell noCPT inconclusive, RORg inh inconclusive, TDP1 cell CPT inconclusive and VP16 counter -7.5%.
COc1cc(=O)n2c(c1C(=O)NCc1ccco1)CCN(Cc1ccc3nsnc3c1)CC2 was read as TDP1 cell noCPT -9.7% and TDP1 cell CPT -8.8%.
For CCCCn1c(N2CCC(Cc3ccccc3)CC2)nc2c1c(=O)[nH]c(=O)n2C the results were TDP1 cell noCPT 20.6µM*, RORg inh -44.4%[0.365 µM], TDP1 cell CPT 23.1µM* and TDP1 block 5.6%.
`CCCCCc1c(-c2ccccc2OC)ncn1CCc1ccccc1OC` gave TDP1 cell noCPT 5.17µM* and TDP1 cell CPT 5.17µM*.
`O=C(CSc1n[nH]c(-c2ccccc2Cl)n1)NCCc1ccccc1` gave TDP1 cell noCPT 20.6µM*, TDP1 cell CPT 9.2µM* and TDP1 block 5.4%.
COc1ccc(NC(=O)N2CCc3c(sc4c3CCCC4)C2c2ccccc2OC)cc1 (stereo not given) was read as TDP1 cell noCPT 13µM*, TDP1 cell CPT 16.4µM* and TDP1 block 0.0%.
`CCNC(=S)NN(c1ccccc1)c1ccccc1` gave TDP1 cell noCPT -7.3%, RORg inh 7.94µM*, TDP1 cell CPT -11.3%, VP16 counter inconclusive and TDP1 block -3.4%.
For O=[N+]([O-])c1ccccc1/C=N/Nc1nnc(-c2ccccc2)c(-c2ccccc2)n1 the results were TDP1 cell noCPT 1.64µM*, RORg inh 3.16µM*, TDP1 cell CPT 2.06µM*, VP16 counter 3.16µM* and TDP1 block 2.8%.
O=C(Cn1cnc(Cl)c1Cl)c1ccccc1 was read as TDP1 cell noCPT -22.8%, RORg inh -1.4%, TDP1 cell CPT -8.5%, VP16 counter 2.9% and TDP1 block 1.2%.
COc1ccc(OC)c(NC(=O)c2ccccc2SC)c1 was read as TDP1 cell noCPT -26.8%, RORg inh -9.8%, TDP1 cell CPT 1.7%, VP16 counter 4.4% and TDP1 block 0.0%.
Cc1cc(C)c(NC(=O)c2sc3nc4c(cc3c2N)C(=O)CC(C)(C)C4)c(C)c1 was read as TDP1 cell noCPT 18.4µM*, RORg inh 13.6%, TDP1 cell CPT inconclusive, VP16 counter 4.7% and TDP1 block 7.6%.
Screening O=C(CNC(=O)c1ccc(Cl)cc1Cl)OCc1nnc(-c2ccccc2)o1 returned TDP1 cell noCPT -4.6%, TDP1 cell CPT 13.8% and TDP1 block 0.2%.
FC(F)(F)c1ccccc1-c1nc(Nc2ccncc2)c2ccccc2n1 was read as TDP1 cell noCPT -62.7%, RORg inh 11.2µM*, TDP1 cell CPT inconclusive, VP16 counter inconclusive and TDP1 block 8.9%[56.1 µM].
Screening COc1ccc(CCNC(=O)c2cnc3ccc(C)cn3c2=O)cc1OC returned TDP1 cell noCPT inconclusive, TDP1 cell CPT 20.6µM* and TDP1 block 0.0%.
For Cc1cnccc1CN(C)Cc1cn(C)nc1-c1ccc(Oc2ccccc2)cc1 the results were TDP1 cell noCPT inconclusive, RORg inh 0.7%, TDP1 cell CPT inconclusive, VP16 counter 5.8% and TDP1 block 4.8%.
Screening CC(C)(C)OC(=O)N(CCc1ccccc1)Cc1cccc(OCc2cccc(NC(=O)c3ccccc3)c2)c1 returned TDP1 cell noCPT 18.4µM* and TDP1 cell CPT 23.1µM*.
`CCc1nc2c(OCc3c(C)noc3C)cccn2c1N(C=O)Cc1ccc(OC)cc1` gave TDP1 cell noCPT 14.6µM* and TDP1 cell CPT 23.1µM*.
Screening Cc1ccc2nsnc2c1S(=O)(=O)Nc1cccc2nsnc12 returned TDP1 cell noCPT inconclusive, RORg inh inconclusive, TDP1 cell CPT -12.1%, VP16 counter -1.2% and TDP1 block -2.9%.
Screening CCOC(=O)C1(CCOc2ccccc2)CCN(C(=O)c2ccc(-n3cccn3)cc2)CC1 returned TDP1 cell noCPT 20.6µM*, RORg inh -0.2%, TDP1 cell CPT inconclusive and VP16 counter -7.8%.
